12-LOX inh: blocks human arachidonate 12S-lipoxygenase; purified 12hLO, xylenol orange hydroperoxide absorbance; AID 1671190; Potency, µM (titrated, usually from 108 µM), for inactives: top-dose activity change, negative = inhibition, most hits filed as inhibitors; 580,000 tested, 1.1% active; also: % is scaled to controls: 0 for no effect and ±100 for the full control effect
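Purified human 12hLO at 150 nM in 25 mM Hepes, 0.01% Triton X-100, pH 7.0, preincubated 15 min at room temperature with compound. Reaction started with 40 uM arachidonic acid, 30 min at room temperature. Hydroperoxide measured by Fe-xylenol orange, 573/405 nm absorbance ratio.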
G9a inh: inhibitors of human histone lysine methyltransferase G9a; Q96KQ7; G9a H3K9 monomethylation, AlphaScreen, 2 h; Potency, µM (top dose mostly 102 µM), inactives show top-dose activity, negative = inhibition, most hits filed as inhibitors; 350,000 tested, 8.8% active; also: % is scaled to controls: 0 for no effect and ±100 for the full control effect; nearly all actives have a fitted effect of over 75% in size
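Methyltransferase reactions run at room temperature for 2 h (20 nM enzyme, 500 nM biotin-H3K9 peptide, 20 uM SAM) after a 15 min compound preincubation; product detected by AlphaScreen beads and anti-H3K9me1 antibody.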
JMJD2A Tudor inh: blocks the human JMJD2A Tudor domain | AlphaScreen JMJD2A-Tudor / H3K4me3 peptide binding | AID 504339 | 390,000 tested, 4.4% active | O75164 | Potency, µM (top dose mostly 114 µM), inactives show top-dose activity change, negative = inhibition, hits mostly inhibitors; also: % is scaled to controls: 0 for no effect and ±100 for the full control effect; nearly all actives have a fitted effect of over 50% in size
HP1b binding inh: blocks HP1-beta chromodomain binding to methylated histone tails. Potency, µM (highest dose often 114 µM), without a hit: at the top dose activity change, negative = inhibition, actives largely listed as inhibitors. AlphaScreen HP1-beta / biotin-H3K9me3 peptide binding. 390,000 tested, 0.56% active. P83916; also: nearly all actives have a fitted effect of over 70% in size
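HP1-beta protein (50 nM final) preincubated 30 min at room temperature with biotinylated H3(1-18)K9me3 peptide (50 nM) in PBS pH 7.4, 0.01% Tween-20, then compound added for 30 min. AlphaScreen streptavidin donor/nickel chelate acceptor beads (10 ug/mL final), 30 min dark, luminescence read.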
PLK1 PBD block: inhibitors of human PLK1 polo-box domain binding; AID 720504; 360,000 tested, 2.8% active; Potency, µM, inactives show max response, negative = inhibition, hits mostly inhibitors; Plk1 PBD binding of FITC phosphopeptide, fluorescence polarization; also: series mostly up to about 57 µM; % is scaled to controls: 0 for no effect and ±100 for the full control effect; nearly all actives have a fitted effect of over 65% in size
BAZ2B inh: BAZ2B (human) inhibition; 360,000 tested, 4.4% active; AlphaScreen BAZ2B-H3K14Ac peptide displacement; Potency, µM (titrated, usually from 114 µM), for inactives: at the highest dose activity change, negative = inhibition, hits mostly inhibitors; AID 504333; Q9UIF8; also: % is scaled to controls: 0 for no effect and ±100 for the full control effect; nearly all actives have a fitted effect of over 60% in size
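AlphaScreen displacement: compounds (up to 110uM) incubated 30 min at room temperature with a preformed 50 nM BAZ2B/50 nM biotinylated H3K14Ac peptide complex in PBS pH 7.4 with Tween-20. Donor and acceptor beads at 10 ug/mL final added, 20 min light-protected before reading.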
Numbers without * were called inactive; [ ] = dose if it differs, or a comment. Hits are enriched below; roughly 9% of the tested compounds scored in any of these assays. Calls follow the shape of the dose curve; as a rule, active = well fitted curve in the direction sought with a large enough effect; inconclusive = small, poorly fitted or top-dose-only effect, or another doubt; inactive = no such curve, though single readings can be large; an effect the other way counts as inactive or inconclusive. Potency is read from the fitted curve at half-maximal effect.

For C=CCn1c(SCC(=O)N2CCCC2)nc2scc(-c3cccs3)c2c1=O the results were 12-LOX inh 6%, G9a inh -40%[59 µM], JMJD2A Tudor inh -11%, HP1b binding inh 36%, PLK1 PBD block -2% and BAZ2B inh -7%.
Screening COc1ccc(N2CCN(S(=O)(=O)CCNS(=O)(=O)c3ccccc3)CC2)cc1 returned 12-LOX inh inconclusive, G9a inh 14µM*, JMJD2A Tudor inh 8%, HP1b binding inh 29%, PLK1 PBD block -1% and BAZ2B inh -3%.
Screening O=C(CNC(=O)c1ccccc1)NCCc1c[nH]c2ccccc12 returned 12-LOX inh -8%.
For O=C(CCn1c2c(c3ccccc31)CCCC2)NNC(=O)c1ccc(Cl)c([N+](=O)[O-])c1 the results were 12-LOX inh 19%, G9a inh inconclusive, JMJD2A Tudor inh inconclusive, HP1b binding inh inconclusive, PLK1 PBD block 30µM* and BAZ2B inh 5%.
For Cc1ccc(C(=O)N/C(=C/c2ccco2)C(=O)N2CCCCC2)cc1 the results were 12-LOX inh inconclusive, G9a inh 50µM*, JMJD2A Tudor inh -19%, HP1b binding inh -3%, PLK1 PBD block -1% and BAZ2B inh -9%.
For O=C(O)CCCNC(=O)CC1S/C(=N/N=C/c2ccccc2O)NC1=O (centres undefined) the results were 12-LOX inh 0%, G9a inh 0%, JMJD2A Tudor inh -23%, HP1b binding inh 31%, PLK1 PBD block -9% and BAZ2B inh 50µM*.
For Cc1ccc(S(=O)(=O)N(C)C)cc1NC(=O)c1cccnc1Oc1ccccc1 the results were 12-LOX inh 225%, G9a inh 8%, JMJD2A Tudor inh -12%, HP1b binding inh 45%, PLK1 PBD block -22% and BAZ2B inh -3%.
COc1cc(CN2CCN(Cc3ccc(C)cc3)C(CCO)C2)cc(OC)c1O (centres undefined) was read as 12-LOX inh -4%, G9a inh 45µM*, JMJD2A Tudor inh -25%, HP1b binding inh 10%, PLK1 PBD block -22% and BAZ2B inh -15%.
For CCOC(=O)CN1C(=O)N[C@H](c2ccc(Br)cc2)C(C(C)=O)=C1C the results were 12-LOX inh -30%, G9a inh 45µM*, JMJD2A Tudor inh -28%, HP1b binding inh 25%, PLK1 PBD block -24% and BAZ2B inh -24%.
`CCOc1ccc(S(=O)(=O)n2nc(C)c(S(=O)(=O)N3CCOCC3)c2C)cc1` gave 12-LOX inh -1%, G9a inh 50µM*, JMJD2A Tudor inh -15%, HP1b binding inh 7%, PLK1 PBD block 5% and BAZ2B inh inconclusive.
CCOC(=O)c1cc(=O)c2ccc(OCC(=O)Nc3ccccc3)cc2o1 was read as 12-LOX inh 319%, G9a inh 17%, JMJD2A Tudor inh -12%, HP1b binding inh 13%, PLK1 PBD block -4% and BAZ2B inh -17%.
`O=S(=O)(c1ccccc1)[C@@]1(c2ccccc2)C[C@@H]2ON=C(c3cccc(Br)c3)[C@@H]2C1` gave 12-LOX inh 3%, G9a inh 7%[2.33 µM], JMJD2A Tudor inh -6%, HP1b binding inh 29%, PLK1 PBD block -4% and BAZ2B inh 9%.
Cc1ccc(C(=O)n2nc(-c3ccco3)nc2N)cc1 was read as 12-LOX inh 50%, G9a inh 6%[59 µM], JMJD2A Tudor inh -9%, HP1b binding inh 43%, PLK1 PBD block -9% and BAZ2B inh 3%.
Cc1oc2cc(OCC(=O)O)ccc2c(=O)c1Oc1ccccc1Br was read as 12-LOX inh 32µM*.
Screening Cc1ccccc1Nc1nnc(SCc2cc([N+](=O)[O-])cc3c2OCOC3)s1 returned 12-LOX inh 7%, G9a inh inconclusive, JMJD2A Tudor inh -29%, HP1b binding inh -13%, PLK1 PBD block -4% and BAZ2B inh -12%.
For Cc1cccc(Nc2ccc(S(=O)(=O)N3CCOCC3)cc2[N+](=O)[O-])c1 the results were 12-LOX inh inconclusive, G9a inh inconclusive, JMJD2A Tudor inh 10µM*, HP1b binding inh inconclusive, PLK1 PBD block -7% and BAZ2B inh inconclusive.
CCc1nnc(NS(=O)(=O)c2ccc(NC(=O)c3cc(Cl)ccc3[N+](=O)[O-])cc2)s1 was read as 12-LOX inh 4%, G9a inh 13%[59 µM], JMJD2A Tudor inh -17%, HP1b binding inh 13%, PLK1 PBD block -10% and BAZ2B inh -24%.
